Data on 15 molecules can be found in PubChem BioAssay (NCI).

Some test systems named below: RPMI-8226 leukemia; OVCAR-8 ovarian; OVCAR-5 ovarian; OVCAR-4 ovarian; SK-OV-3 ovarian; IGROV1 ovarian; OVCAR-3 ovarian; HS 578T breast; NCI/ADR-RES ovarian; T-47D breast.
Holding throughout (assay): NCI-60 one-dose screen, 48 h (100 = growth as untreated, 0 = no growth, -100 = all killed)
Common to all, as to conditions: 10 µM unless noted

Compounds without any hit were thinned out: in the full panel of roughly 83,000, 20% have a hit.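 48-hour exposure, single concentration, 96-well plates; percent growth endpoint where 0 means no net growth. Active: below 10.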 A number with no mark means an inactive call. Calls of active or inactive are those of the source.

Take `CSc1nc(-c2ccco2)c2c(N)[nH]nc2n1`: the growth in the test with RPMI-8226 leukemia is 109%; in the test with OVCAR-8 ovarian it was 108%; with OVCAR-5 ovarian it was 109%; in the test with OVCAR-4 ovarian, 109%; in the test on SK-OV-3 ovarian, 98.6%; in the test with IGROV1 ovarian it was 109%. In addition, the growth with OVCAR-3 ovarian is 116%; in the test on HS 578T breast, 108%; in the test on NCI/ADR-RES ovarian, 103%; with T-47D breast it was 75.7%.
In the case of `O=C(CCc1nnc2sc(OCc3ccccc3)nn12)c1nc2ccc([N+](=O)[O-])cc2[nH]1`, the growth is 106% in the test on RPMI-8226 leukemia; 94.7% in the test with OVCAR-8 ovarian; 103% in the test with OVCAR-5 ovarian; 102% in the test with OVCAR-4 ovarian; 77.3% in the test on SK-OV-3 ovarian; 93.8% with IGROV1 ovarian. For the same molecule, the growth was 96.4% in the test with OVCAR-3 ovarian, 88.2% with HS 578T breast, 99% in the test with NCI/ADR-RES ovarian and 97.7% in the test on T-47D breast.
For `CC1CCN(CCCCCOc2ccc3oc4cc(Cl)ccc4c(=O)c3c2)CC1`, the growth in the test on RPMI-8226 leukemia was 50.4%; with OVCAR-8 ovarian, 73.6%; in the test on OVCAR-5 ovarian, 64.8%; in the test with OVCAR-4 ovarian, 75.2%; in the test on SK-OV-3 ovarian, 96.5%; in the test with IGROV1 ovarian, 51.8%. Also, the growth was 73.3% with OVCAR-3 ovarian, 84.8% in the test with HS 578T breast, 70.8% with NCI/ADR-RES ovarian and 64.6% with T-47D breast.
In the case of `COc1ccc(/C=C(/C(=O)N2CCCC2)c2cc(OC)c(OC)c(OC)c2)cc1`, the growth in the test on RPMI-8226 leukemia was 8.53% (active); in the test on OVCAR-8 ovarian, 40%; with OVCAR-5 ovarian, 63.1%; in the test with OVCAR-4 ovarian, 68.9%; with SK-OV-3 ovarian it was 22.3%; in the test with IGROV1 ovarian it was 49.9%. Also, the growth was 5.36% (active) in the test on OVCAR-3 ovarian, 27.8% with HS 578T breast, 22% in the test with NCI/ADR-RES ovarian and 42.4% with T-47D breast.
For `COc1ccc(-c2nnc(N3CCN(C(=O)CN4CCN(c5ccc(OC)cc5)CC4)CC3)nc2-c2ccc(OC)cc2)cc1`, the growth with RPMI-8226 leukemia was -59.8% (active); with OVCAR-8 ovarian, -54.9% (active); with OVCAR-5 ovarian, 111%; in the test on OVCAR-4 ovarian, -48.3% (active); in the test with SK-OV-3 ovarian, 101%; with IGROV1 ovarian, -60.8% (active). The growth was -96.1% (active) in the test with OVCAR-3 ovarian, 21% with HS 578T breast, -40.6% (active) in the test on NCI/ADR-RES ovarian and -64.5% (active) with T-47D breast.
As to `CCCNc1nc(C)[nH]c(=O)c1S`, the growth in the test on RPMI-8226 leukemia is 87.4%; with OVCAR-8 ovarian, 105%; with OVCAR-5 ovarian it was 113%; in the test with OVCAR-4 ovarian, 105%; in the test on SK-OV-3 ovarian, 134%; with IGROV1 ovarian, 102%. The growth was 106% in the test with OVCAR-3 ovarian, 137% in the test with HS 578T breast, 109% with NCI/ADR-RES ovarian and 98.6% in the test on T-47D breast.
As for `O=S(=O)(Nc1nccs1)c1ccc(Nc2nc(-c3ccncc3)cs2)cc1`, the growth in the test with RPMI-8226 leukemia is 99.3%; in the test on OVCAR-8 ovarian it was 121%; in the test with OVCAR-5 ovarian, 117%; with OVCAR-4 ovarian, 115%; with SK-OV-3 ovarian, 108%; in the test with IGROV1 ovarian it was 84.1%. Besides, the growth is 118% in the test with OVCAR-3 ovarian, 96.8% in the test with HS 578T breast, 122% in the test with NCI/ADR-RES ovarian and 105% with T-47D breast.
On to `N#Cc1c(-c2ccc(F)cc2)nc(N=Nc2c(O)[nH]c3ccccc23)nc1N1CCOCC1`, for which the growth in the test on RPMI-8226 leukemia is 80.4%; in the test with OVCAR-8 ovarian it was 77.7%; in the test with OVCAR-5 ovarian it was 82.6%; with OVCAR-4 ovarian it was -35.5% (active); in the test on SK-OV-3 ovarian it was 88.2%; in the test with IGROV1 ovarian it was 59.9%. Besides, the growth in the test on OVCAR-3 ovarian is 72.9%; in the test with HS 578T breast, 38.5%; in the test on NCI/ADR-RES ovarian it was 57.3%; in the test with T-47D breast, 80.2%.
For `NC(N)=NC(N)=Nc1cc2ccccc2c2ccccc12`, the growth in the test on RPMI-8226 leukemia is -15.4% (active); in the test on OVCAR-8 ovarian, 45%; with OVCAR-5 ovarian, 57.3%; with OVCAR-4 ovarian it was 45.8%; in the test on SK-OV-3 ovarian it was 59.8%; in the test on IGROV1 ovarian, 17.2%. For the same molecule, the growth with OVCAR-3 ovarian was 63.2%; in the test with HS 578T breast it was 46.5%; in the test on NCI/ADR-RES ovarian, 80.4%; in the test with T-47D breast it was 30.2%.
With `COc1cc(/C=C/C(=O)c2cccs2)ccc1OCc1ccc(Cl)nc1`, the growth in the test on RPMI-8226 leukemia is 17.5%; in the test with OVCAR-8 ovarian, 80.2%; with OVCAR-5 ovarian, 88.9%; with OVCAR-4 ovarian it was 101%; in the test with SK-OV-3 ovarian, 105%; in the test with IGROV1 ovarian, 76.8%. Further, the growth with OVCAR-3 ovarian was 67.9%; in the test on HS 578T breast it was 104%; with NCI/ADR-RES ovarian it was 69.6%; with T-47D breast it was 77.1%.
Regarding `COc1ccc2c(c1)Oc1nc(N)c(C#N)c(N)c1C2Sc1ccc(O)cc1` (stereo not given), the growth in the test on RPMI-8226 leukemia was 53.4%; with OVCAR-8 ovarian, 102%; in the test on OVCAR-5 ovarian, 118%; with OVCAR-4 ovarian, 88.8%; in the test with SK-OV-3 ovarian, 104%; in the test on IGROV1 ovarian, 62%. Moreover, the growth in the test on OVCAR-3 ovarian is 79.7%; with HS 578T breast, 109%; in the test on NCI/ADR-RES ovarian, 106%; in the test on T-47D breast it was 50.7%.
Regarding `COc1ccc2[nH]c(-c3ccccc3)c(C=C(C#N)C#N)c2c1`, the growth is -50.2% (active) in the test with RPMI-8226 leukemia; 48.2% in the test on OVCAR-8 ovarian; 65.7% in the test with OVCAR-5 ovarian; 35% in the test with OVCAR-4 ovarian; 51.2% in the test on SK-OV-3 ovarian; 49.5% with IGROV1 ovarian. The growth in the test on OVCAR-3 ovarian was 7.4% (active); with HS 578T breast, 40.9%; in the test with NCI/ADR-RES ovarian, -4.6% (active); in the test on T-47D breast, 26.4%.
Turning to `COc1ccc(-c2cc(-c3nnc(SCC(=O)Nc4ccc(/C(C)=N\O)cc4)o3)c3ccccc3n2)cc1`, the growth in the test with RPMI-8226 leukemia is 99%; in the test with OVCAR-8 ovarian, 105%; in the test on OVCAR-5 ovarian, 113%; in the test with OVCAR-4 ovarian it was 103%; with SK-OV-3 ovarian, 111%; in the test with IGROV1 ovarian it was 112%. Also, the growth in the test on OVCAR-3 ovarian was 98%; in the test with HS 578T breast it was 99.9%; in the test on NCI/ADR-RES ovarian, 102%; in the test with T-47D breast, 102%.
`COc1ccc2nc(-c3ccc(Cl)cc3)cc(-c3nnc(SC/C(=N/O)c4ccccc4)o3)c2c1`: the growth in the test on RPMI-8226 leukemia is 41.3%; in the test on OVCAR-8 ovarian, 49.7%; with OVCAR-5 ovarian, 84.2%; in the test with OVCAR-4 ovarian, 16.7%; with SK-OV-3 ovarian, 69.6%; in the test on IGROV1 ovarian, 50.8%. Moreover, the growth in the test on OVCAR-3 ovarian is 34%; in the test with HS 578T breast, 71.9%; in the test on NCI/ADR-RES ovarian it was 57.4%; in the test with T-47D breast, 27%.
Take `CC1CCCN(CCCCCOc2ccc3oc4ccccc4c(=O)c3c2)C1` (stereo not given): the growth is 50.7% with RPMI-8226 leukemia; 77.5% in the test on OVCAR-8 ovarian; 79.4% in the test on OVCAR-5 ovarian; 83.1% in the test on OVCAR-4 ovarian; 99.7% in the test with SK-OV-3 ovarian; 67.3% with IGROV1 ovarian. In addition, the growth was 77.9% in the test with OVCAR-3 ovarian, 77.8% in the test on HS 578T breast, 73.3% with NCI/ADR-RES ovarian and 65.4% in the test on T-47D breast.
